Reference: PubChem BioAssay (Tox21)
Inconclusive results are not listed. Active and inactive are the calls of the source. Unless noted, the call rests on the fitted dose curve; in most records, active means well fitted curve in the direction sought with a large enough effect in the repeat runs; inconclusive means weak or mixed curves; inactive means no such curve, though single readings can be large; an effect the other way counts as inactive or inconclusive.

Experiments:
[1] = qHTS assay for identifying genotoxic compounds that show differential cytotoxicity against isogenic chicken DT40 cell lines with known DNA damage response pathways - wild type cell line (AID 743012); further: nearly all actives have a fitted effect of over 60% in size; further: potency means the concentration at half of the fitted maximal effect
How it was run: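 Wild type DT40, 300 cells/well, ~0.5 h settle at 37 C/5% CO2; compounds in DMSO added by pintool; 40 h at 37 C/5% CO2; CellTiter-Glo, 30 min RT; luminescence.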

[2] = qHTS assay for identifying genotoxic compounds that show differential cytotoxicity against isogenic chicken DT40 cell lines with known DNA damage response pathways - Rev3 mutant cell line (AID 743014); further: nearly all actives have a fitted effect of over 55% in size; further: potency means the concentration at half of the fitted maximal effect
[3] = qHTS assay for identifying genotoxic compounds that show differential cytotoxicity against isogenic chicken DT40 cell lines with known DNA damage response pathways - Rad54/Ku70 mutant cell line (AID 743015); further: nearly all actives have a fitted effect of over 60% in size; further: potency means the concentration at half of the fitted maximal effect
[4] = qHTS assay to identify small molecule antagonists of the androgen receptor (AR) signaling pathway - cell viability counter screen (AID 743033; further: nearly all actives have a fitted effect of over 45% in size)
[5] = qHTS assay to identify small molecule antagonists of the androgen receptor (AR) signaling pathway using the MDA cell line - cell viability counter screen (AID 743041; further: nearly all actives have a fitted effect of over 45% in size)
How it was run: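 R1881-driven MDA-kb2 AR-luc cells, 3,000/well, were dosed with library compounds for 16 h; cell health came from CellTiter-Fluor fluorescence in the reporter wells.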

[6] = qHTS assay to identify small molecule antagonists of the thyroid receptor (TR) signaling pathway - cell viability counter screen (AID 743064); further: nearly all actives have a fitted effect of over 50% in size; further: potency means the concentration at half of the fitted maximal effect
How it was run: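 Counter screen for cytotoxicity: compound plus T3 (1 nM final) on GH3.TRE-Luc cells, 23.5 h at 37 °C, then fluorescence viability readout with CellTiter-Fluor.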

[7] = qHTS assay to identify small molecule antagonists of the thyroid receptor (TR) signaling pathway (AID 743065); further: nearly all actives have a fitted effect of over 55% in size; further: potency means the concentration at half of the fitted maximal effect
How it was run: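 Antagonism measured as loss of luciferase signal in GH3 cells stably carrying a TRE-luciferase reporter, co-treated with compound and T3 (1 nM final) for 23.5 h at 37 C. Viability was read in the same well by CellTiter-Fluor.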

[8] = system: thyroid hormone receptor (rat, GH3 cells); assay: qHTS assay to identify small molecule agonists of the thyroid receptor (TR) signaling pathway (AID 743066; calls by dose curve)
[9] = qHTS assay to identify small molecule antagonists of the estrogen receptor alpha (ER-alpha) signaling pathway - cell viability counter screen (AID 743074; calls by dose curve;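 further: HEK293 cells carrying ER-alpha-UAS-bla reporter stimulated with 17beta-estradiol; nearly all actives have a fitted effect of over 45% in size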)
[10] = qHTS assay to identify small molecule antagonists of the estrogen receptor alpha (ER-alpha) signaling pathway using the BG1 cell line - cell viability counter screen (AID 743081);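 further: compound given together with 17beta-estradiol as the ER stimulus; nearly all actives have a fitted effect of over 45% in size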
Aromatase (Homo sapiens) = Aromatase (Homo sapiens) (UniProt P11511); assay: qHTS assay to identify aromatase inhibitors (AID 743083); further: nearly all actives have a fitted effect of over 55% in size
[11] = target: Estrogen receptor (Homo sapiens) (UniProt P03372); assay: qHTS assay to identify small molecule antagonists of the estrogen receptor alpha (ER-alpha) signaling pathway (AID 743069; active means well fitted curve in the direction sought with a large enough effect in the signal ratio in the repeat runs, not every such curve was filed as active; the % refers to the signal ratio)
How it was run: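 Compound effects are measured against 17beta-estradiol stimulation in HEK293 cells with a UAS-controlled beta-lactamase reporter for ER-alpha. Exposure lasts 18 hr at 37C; LiveBLAzer B/G FRET substrate follows for 2 hr at room temperature.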

[12] = target: Estrogen receptor (Homo sapiens) (UniProt P03372); assay: qHTS assay to identify small molecule agonists of the estrogen receptor alpha (ER-alpha) signaling pathway (AID 743075; calls by dose curve)
[13] = qHTS assay to identify small molecule antagonists of the estrogen receptor alpha (ER-alpha) signaling pathway using the BG1 cell line (AID 743080; calls by dose curve;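 further: BG1 cells stimulated with 17beta-estradiol alongside compound; nearly all actives have a fitted effect of over 25% in size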; further: potency means the concentration at half of the fitted maximal effect)
How it was run: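 BG1-Luc-4E2 cells (endogenous full-length ER-alpha, 4xERE luciferase) hormone-starved 5 days in charcoal-stripped FBS, plated 4,000/well for 24 h, then compound plus 17beta-estradiol for 21.5 h at 37 C; ONE-Glo luminescence read.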

[14] = target: Estrogen receptor (Homo sapiens) (UniProt P03372); assay: qHTS assay to identify small molecule agonists of the estrogen receptor alpha (ER-alpha) signaling pathway using the BG1 cell line (AID 743079); conditions: BG1Luc4E2 cells, ERE-luciferase agonist, 22 h; further: nearly all actives have a fitted effect of over 20% in size
[15] = qHTS assay to identify small molecule antagonists of the glucocorticoid receptor (GR) signaling pathway - cell viability counter screen (AID 720693); further: nearly all actives have a fitted effect of over 55% in size
[16] = target: Androgen receptor (Homo sapiens) (UniProt P10275); assay: qHTS assay to identify small molecule antagonists of the androgen receptor (AR) signaling pathway (AID 743035; active means well fitted inhibition curve with a large enough effect in the signal ratio in the repeat runs, not every such curve was filed as active; the % refers to the signal ratio; further: potency means the concentration at half of the fitted maximal effect)
How it was run: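 Fluorescence from a beta-lactamase FRET substrate (LiveBLAzer B/G, 2 h, room temperature) measured inhibition of R1881-stimulated signaling in GeneBLAzer AR-UAS-bla HEK293 cells exposed to compound for 16 h at 37C.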

[17] = target: Androgen receptor (Homo sapiens) (UniProt P10275); assay: qHTS assay to identify small molecule agonists of the androgen receptor (AR) signaling pathway (AID 743036; active means well fitted activation curve with a large enough effect in the signal ratio in the repeat runs, with a control signal flat, not every such curve was filed as active; the % refers to the signal ratio)
How it was run: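 In this Tox21 qHTS, 2,000 HEK293 AR-bla cells per well were incubated with compounds for 16 h at 37C and 5% CO2. Fluorescence intensity was recorded 2 h after adding LiveBLAzer B/G FRET substrate at room temperature.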

[18] = target: Androgen receptor (Homo sapiens) (UniProt P10275); assay: qHTS assay to identify small molecule agonists of the androgen receptor (AR) signaling pathway using the MDA cell line (AID 743040; further: nearly all actives have a fitted effect of over 20% in size)
How it was run: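 After a 5 h incubation at 37C and 0% CO2, MDA-kb2 reporter cells were dosed with compounds in DMSO and kept 16 h under the same conditions. Luciferase activity was then read as luminescence with ONE-Glo.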

[19] = target: Androgen receptor (Homo sapiens) (UniProt P10275); assay: qHTS assay to identify small molecule antagonists of the androgen receptor (AR) signaling pathway using the MDA cell line (AID 743042; further: nearly all actives have a fitted effect of over 55% in size)
How it was run: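 Antagonist mode: compounds plus R1881 agonist added to MDA-kb2 AR-luc cells, incubated 16 h at 37C. Luciferase reporter luminescence quantified, with multiplexed CellTiter-Fluor readout for cell viability.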
On the % scale 0 is the no-effect control and ±100 the full control effect.

Chain of Estrogen receptor (Homo sapiens) (P03372 whole entry, looked up): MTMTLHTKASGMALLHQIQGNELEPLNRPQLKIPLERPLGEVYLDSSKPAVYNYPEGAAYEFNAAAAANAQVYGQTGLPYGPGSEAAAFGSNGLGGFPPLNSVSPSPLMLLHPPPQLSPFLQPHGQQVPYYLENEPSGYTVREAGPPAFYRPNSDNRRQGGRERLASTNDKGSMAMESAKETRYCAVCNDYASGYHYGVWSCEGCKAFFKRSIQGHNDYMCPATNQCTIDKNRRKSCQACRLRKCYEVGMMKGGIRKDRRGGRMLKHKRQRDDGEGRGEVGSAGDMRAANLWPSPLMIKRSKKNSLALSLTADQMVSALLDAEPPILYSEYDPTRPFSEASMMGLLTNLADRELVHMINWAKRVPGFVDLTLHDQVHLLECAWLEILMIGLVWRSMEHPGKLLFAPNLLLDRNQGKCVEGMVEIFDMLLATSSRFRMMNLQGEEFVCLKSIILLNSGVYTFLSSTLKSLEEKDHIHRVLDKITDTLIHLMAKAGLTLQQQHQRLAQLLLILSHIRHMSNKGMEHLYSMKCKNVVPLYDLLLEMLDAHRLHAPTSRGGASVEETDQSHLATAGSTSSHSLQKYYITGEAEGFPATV
Chain of Aromatase (Homo sapiens) (P11511 whole entry, looked up): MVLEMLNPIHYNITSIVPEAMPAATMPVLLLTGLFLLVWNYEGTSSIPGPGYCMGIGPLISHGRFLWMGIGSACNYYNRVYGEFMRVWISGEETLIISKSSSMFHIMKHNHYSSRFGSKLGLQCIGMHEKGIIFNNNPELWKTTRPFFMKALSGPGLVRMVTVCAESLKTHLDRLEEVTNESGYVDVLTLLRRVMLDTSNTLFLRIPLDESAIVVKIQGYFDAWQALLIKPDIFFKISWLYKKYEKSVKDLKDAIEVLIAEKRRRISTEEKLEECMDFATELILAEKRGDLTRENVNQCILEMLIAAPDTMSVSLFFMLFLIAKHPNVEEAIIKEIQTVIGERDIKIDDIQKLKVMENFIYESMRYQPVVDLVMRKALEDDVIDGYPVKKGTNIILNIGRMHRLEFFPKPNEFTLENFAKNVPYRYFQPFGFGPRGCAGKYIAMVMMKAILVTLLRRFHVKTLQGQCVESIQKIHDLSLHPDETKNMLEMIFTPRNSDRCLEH
Chain of Androgen receptor (Homo sapiens) (P10275 whole entry, looked up): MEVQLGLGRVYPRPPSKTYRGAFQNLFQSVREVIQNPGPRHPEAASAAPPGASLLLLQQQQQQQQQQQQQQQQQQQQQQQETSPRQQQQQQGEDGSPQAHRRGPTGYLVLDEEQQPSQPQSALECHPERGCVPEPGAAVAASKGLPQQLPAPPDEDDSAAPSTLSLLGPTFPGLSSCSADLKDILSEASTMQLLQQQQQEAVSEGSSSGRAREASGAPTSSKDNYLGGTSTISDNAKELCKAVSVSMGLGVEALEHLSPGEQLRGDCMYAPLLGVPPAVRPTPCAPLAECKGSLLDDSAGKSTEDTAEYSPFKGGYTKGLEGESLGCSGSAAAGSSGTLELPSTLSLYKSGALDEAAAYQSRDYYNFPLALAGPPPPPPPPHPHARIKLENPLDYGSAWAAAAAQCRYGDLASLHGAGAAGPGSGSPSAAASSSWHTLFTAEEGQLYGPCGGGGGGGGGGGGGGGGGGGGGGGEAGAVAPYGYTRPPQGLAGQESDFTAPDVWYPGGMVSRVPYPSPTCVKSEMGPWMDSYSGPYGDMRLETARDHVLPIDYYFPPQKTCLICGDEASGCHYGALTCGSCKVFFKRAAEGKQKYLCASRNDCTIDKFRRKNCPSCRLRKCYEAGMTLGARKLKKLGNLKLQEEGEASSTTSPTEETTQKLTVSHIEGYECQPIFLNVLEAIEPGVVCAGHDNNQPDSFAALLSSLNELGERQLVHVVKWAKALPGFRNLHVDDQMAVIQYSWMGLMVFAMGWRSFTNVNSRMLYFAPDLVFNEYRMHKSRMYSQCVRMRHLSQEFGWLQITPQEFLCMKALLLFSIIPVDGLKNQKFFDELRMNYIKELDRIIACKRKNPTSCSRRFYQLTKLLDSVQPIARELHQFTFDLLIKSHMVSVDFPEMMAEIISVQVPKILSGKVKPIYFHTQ

CCNc1nc(NC(C)C)nc(OC)n1
inactive: Potency [1] | Potency [2] | Potency [3] | Potency [4] | Potency [5] | Potency [6] | Potency [7] | Potency [8] | outcome [9] | Potency [10] | Potency (Aromatase (Homo sapiens))

ClC(Cl)Br
inactive: Potency [1] | Potency [2] | Potency [3] | Potency [4] | Potency [5] | Potency [6] | Potency [7] | Potency [8] | Potency [11] | outcome [9] | Potency [12] | Potency [13] | Potency [10] | Potency (Aromatase (Homo sapiens))

N#Cc1ccncc1
inactive: Potency [1] | Potency [2] | Potency [3] | Potency [4] | Potency [5] | Potency [6] | Potency [7] | Potency [8] | Potency [11] | outcome [9] | Potency [12] | activation ([14]; at 95 µM (top of the series)) 1.2% | Potency [13] | Potency [10] | Potency (Aromatase (Homo sapiens))

Nc1cc(Cl)ccc1O
inactive: Potency [4] | Potency [5] | Potency [8] | Potency [11] | Potency [12] | activation ([14]; at 70.3 µM (top of the series)) -2.11% | Potency [10] | Potency (Aromatase (Homo sapiens))
active: Potency [1] 14.9 µM | Potency [2] 14.9 µM | Potency [3] 9.37 µM | Potency [6] 23.5 µM | Potency [7] 59.1 µM | Potency [13] 7.45 µM

Nc1n[nH]c(N)n1
inactive: Potency [15] | Potency [2] | Potency [4] | Potency [5] | Potency [6] | Potency [7] | Potency [8] | outcome [9] | Potency [10] | Potency (Aromatase (Homo sapiens))

CCOP(=O)(N=C1SCCS1)OCC
inactive: Potency [1] | Potency [2] | Potency [3] | Potency [4] | Potency [5] | Potency [6] | Potency [7] | Potency [8] | Potency [11] | outcome [9] | Potency [12] | activation ([14]; at 70.3 µM (top of the series)) -3.11% | Potency [13] | Potency [10] | Potency (Aromatase (Homo sapiens))

COc1cc(OC)nc(Oc2cccc(Oc3nc(OC)cc(OC)n3)c2C(=O)O)n1
inactive: Potency [1] | Potency [2] | Potency [3] | Potency [4] | Potency [16] | outcome [17] | Potency [18] | Potency [5] | outcome [19] | Potency [6] | Potency [7] | Potency [8] | outcome [9] | Potency [10] | Potency (Aromatase (Homo sapiens))

CC(=O)[C@H]1CC[C@H]2[C@@H]3CC[C@H]4C[C@H](O)CC[C@]4(C)[C@H]3C(=O)C[C@]12C
inactive: Potency [15] | Potency [5] | Potency [8] | Potency [11] | outcome [9] | Potency [12] | activation ([14]; at 70.3 µM (top of the series)) 8.45% | Potency [13] | Potency [10] | Potency (Aromatase (Homo sapiens))

Cc1ncc2n1-c1ccc(Cl)cc1C(c1ccccc1F)=NC2
inactive: Potency [15] | Potency [2] | Potency [4] | Potency [5] | Potency [8] | Potency [12] | Potency [10] | Potency (Aromatase (Homo sapiens))
active: Potency [13] 11.9 µM

OCCSCSCCO
inactive: Potency [1] | Potency [2] | Potency [3] | Potency [4] | Potency [5] | Potency [6] | Potency [7] | Potency [8] | Potency [11] | outcome [9] | Potency [12] | activation ([14]; at 70.3 µM (top of the series)) -2.71% | Potency [13] | Potency [10] | Potency (Aromatase (Homo sapiens))

O=CNC(N1CCN(C(NC=O)C(Cl)(Cl)Cl)CC1)C(Cl)(Cl)Cl (configuration not stated)
active: Potency [2] 61.1 µM | Potency [16] 6.16 µM
inactive: Potency [15] | Potency [4] | outcome [17] | Potency [18] | Potency [5] | outcome [19] | Potency [6] | Potency [7] | Potency [8] | Potency [11] | Potency [12] | activation ([14]; at 70.3 µM (top of the series)) -11.3% | Potency [13] | Potency [10] | Potency (Aromatase (Homo sapiens))

NC(=S)C(N)=S
inactive: Potency [1] | Potency [2] | Potency [3] | Potency [4] | Potency [5] | Potency [7] | Potency [8] | outcome [9] | Potency [12] | activation ([14]; at 70.3 µM (top of the series)) -1.3% | Potency [13] | Potency [10] | Potency (Aromatase (Homo sapiens))

COC(=O)C(C)Oc1ccc(Oc2ccc(Cl)cc2Cl)cc1 (configuration not stated)
active: Potency [3] 68.6 µM
inactive: Potency [15] | Potency [4] | Potency [5] | Potency [7] | Potency [8] | outcome [9] | Potency [10] | Potency (Aromatase (Homo sapiens))

CCOP(=S)(OCC)Oc1nc(Cl)n(C(C)C)n1
active: Potency [2] 68.6 µM
inactive: Potency [15] | Potency [4] | Potency [5] | Potency [6] | Potency [7] | Potency [8] | Potency [11] | outcome [9] | Potency [12] | activation ([14]; at 70.3 µM (top of the series)) 5.59% | Potency [13] | Potency [10] | Potency (Aromatase (Homo sapiens))

CC(CC(C#N)(c1ccccc1)c1ccccc1)N(C)C (configuration not stated)
inactive: Potency [4] | Potency [5] | Potency [8] | Potency [11] | outcome [9] | Potency [12] | activation ([14]; at 70.3 µM (top of the series)) -6.75% | Potency [13] | Potency [10] | Potency (Aromatase (Homo sapiens))
active: Potency [1] 30.5 µM | Potency [2] 54.2 µM | Potency [3] 48.3 µM | Potency [6] 24.2 µM | Potency [7] 30.5 µM

COP(=S)(OC)Oc1ccc(S(N)(=O)=O)cc1
inactive: Potency [15] | Potency [3] | Potency [4] | Potency [5] | Potency [6] | Potency [7] | Potency [8] | Potency [11] | Potency [12] | activation ([14]; at 70.3 µM (top of the series)) 10.7% | Potency [13] | Potency [10] | Potency (Aromatase (Homo sapiens))

CC1CCCCC1NC(=O)Nc1ccccc1 (configuration not stated)
inactive: Potency [15] | Potency [4] | Potency [5] | Potency [6] | Potency [7] | Potency [8] | Potency [11] | outcome [9] | Potency [12] | Potency [10] | Potency (Aromatase (Homo sapiens))

CC(COc1ccc(Oc2ccccc2)cc1)Oc1ccccn1 (configuration not stated)
inactive: Potency [15] | Potency [4] | outcome [17] | Potency [18] | Potency [5] | outcome [19] | Potency [6] | Potency [7] | Potency [8] | outcome [9] | Potency [10] | Potency (Aromatase (Homo sapiens))

ClCC(Cl)Cl
inactive: Potency [15] | Potency [2] | Potency [4] | Potency [5] | Potency [6] | Potency [8] | outcome [9] | Potency [13] | Potency [10] | Potency (Aromatase (Homo sapiens))
